The structures appear in SMILES notation. Compounds without any hit were thinned out: in the full panel of roughly 83,000, 20% have a hit.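 Single-dose data. Exposure time 48 hours. Values below 10 considered active.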 A number with no mark means an inactive call. Active and inactive are the calls of the source.

Among the test systems are HCT-15 colon; HT29 colon; SNB-75 CNS; SNB-19 CNS; U251 CNS; PC-3 prostate; SK-MEL-5 melanoma; UACC-62 melanoma; LOX IMVI melanoma; SK-MEL-28 melanoma; SK-MEL-2 melanoma; EKVX NSCLC; SN12C renal; UO-31 renal; ACHN renal; CAKI-1 renal; A498 renal; CCRF-CEM leukemia; MOLT-4 leukemia; TK-10 renal.
Assay in all cases: NCI-60 one-dose screen, 48 h (100 = growth as untreated, 0 = no growth, -100 = all killed)
Holding throughout (conditions): 10 µM unless noted

For `C(=C1c2ccccc2-c2ccccc21)c1ccccn1`, the growth in the assay with HCT-15 colon was 42.8%; in the assay on HT29 colon, 17%; in the assay with SNB-75 CNS it was 62.5%; in the assay on SNB-19 CNS, 73.6%; with U251 CNS it was 50.4%; in the assay on PC-3 prostate, 78.1%. Moreover, the growth is 78.3% in the assay on SK-MEL-5 melanoma; 52.9% in the assay on UACC-62 melanoma; 57.2% with LOX IMVI melanoma; 81% in the assay on SK-MEL-28 melanoma; 54.2% with SK-MEL-2 melanoma; 70.6% in the assay on EKVX NSCLC. Also, the growth in the assay on SN12C renal was 80.3%; with UO-31 renal, 79.6%; with ACHN renal, 96.5%; with CAKI-1 renal, 52%; with A498 renal it was 97.8%; in the assay on CCRF-CEM leukemia, 85.5%. In the assay with MOLT-4 leukemia, the growth is 67.3%.

On to `Fc1ccccc1C1c2ccccc2-c2nccn21` (stereo unspecified), for which the growth was 99.2% in the assay with HCT-15 colon; 100% in the assay on HT29 colon; 98.2% with SNB-75 CNS; 100% with SNB-19 CNS; 98.8% with U251 CNS; 87.3% in the assay with PC-3 prostate. Further, the growth with SK-MEL-5 melanoma was 97%; with UACC-62 melanoma it was 89%; with LOX IMVI melanoma it was 98.1%; in the assay with SK-MEL-28 melanoma, 109%; in the assay with SK-MEL-2 melanoma, 99.5%; in the assay on EKVX NSCLC it was 96.1%. For the same compound, the growth in the assay with SN12C renal was 97.1%; in the assay on UO-31 renal, 93.7%; with TK-10 renal it was 97.4%; with CAKI-1 renal, 66.5%; in the assay with A498 renal it was 90.9%; in the assay on CCRF-CEM leukemia, 96.9%. Also, the growth in the assay with MOLT-4 leukemia was 87.4%.

Consider `COC(=O)CC1=C(c2ccc([N+](=O)[O-])cc2)CCC1=O`, for which the growth is 89.6% with HCT-15 colon; 107% in the assay with HT29 colon; 82% in the assay on SNB-75 CNS; 109% in the assay on SNB-19 CNS; 103% in the assay with U251 CNS; 91.9% with PC-3 prostate. The growth was 103% in the assay with SK-MEL-5 melanoma; 100% in the assay with UACC-62 melanoma; 94.6% in the assay with LOX IMVI melanoma; 109% in the assay on SK-MEL-28 melanoma; 103% in the assay on SK-MEL-2 melanoma; 94.5% with EKVX NSCLC. The growth with SN12C renal was 103%; in the assay with UO-31 renal, 80.5%; with ACHN renal, 102%; with CAKI-1 renal, 99.8%; in the assay on A498 renal, 69.5%; in the assay on CCRF-CEM leukemia it was 95.3%. For the same compound, the growth in the assay with MOLT-4 leukemia was 104%.

As to `Nc1ccn(C2O[C@H](CO)[C@@H](O)[C@@H]2O)c(=O)n1` (stereo partly specified), the growth in the assay on HCT-15 colon is 59.5%; with HT29 colon, 42.7%; in the assay with SNB-75 CNS, 78.6%; with SNB-19 CNS, 47.9%; in the assay with U251 CNS, 40%; with PC-3 prostate it was 63.9%. Also, the growth was 45.1% in the assay with SK-MEL-5 melanoma; 22.1% in the assay with UACC-62 melanoma; 19.1% with LOX IMVI melanoma; 68.5% in the assay on SK-MEL-28 melanoma; 88.3% with SK-MEL-2 melanoma; 91.8% in the assay with EKVX NSCLC. Further, the growth in the assay on SN12C renal was 37.1%; in the assay with UO-31 renal, 1.02% (active); with ACHN renal, 0.769% (active); in the assay with CAKI-1 renal, 12.4%; in the assay on A498 renal, 66.8%; with CCRF-CEM leukemia, 6.02% (active). The growth in the assay on MOLT-4 leukemia was 13.6%.

On to `O=C(Nc1nc2ccc(OC(F)(F)F)cc2s1)c1ccc(F)cc1`, for which the growth was 12% with HCT-15 colon; 15.7% in the assay with HT29 colon; 73.7% with SNB-75 CNS; 12.3% in the assay on SNB-19 CNS; 6.58% (active) in the assay with U251 CNS; 12.4% with PC-3 prostate. The growth in the assay with SK-MEL-5 melanoma was -7.36% (active); in the assay on UACC-62 melanoma, 7.77% (active); in the assay with LOX IMVI melanoma it was 11.3%; with SK-MEL-28 melanoma it was 33.5%; in the assay with SK-MEL-2 melanoma, -22.6% (active); with EKVX NSCLC, 15.6%. Also, the growth is 13.3% in the assay on SN12C renal; -4.24% (active) in the assay with UO-31 renal; 21.8% in the assay with TK-10 renal; 7.56% (active) in the assay on ACHN renal; 16.4% in the assay on A498 renal; 32.1% in the assay on CCRF-CEM leukemia. For the same compound, the growth in the assay with MOLT-4 leukemia is 13.8%.

On to `Clc1ccc(C2c3ccccc3-c3nccn32)c(Cl)c1` (stereo unspecified), for which the growth in the assay with HCT-15 colon is 72.1%; with HT29 colon, 77.9%; in the assay on SNB-75 CNS, 83.1%; in the assay on SNB-19 CNS it was 88.8%; with U251 CNS, 86.3%; in the assay on PC-3 prostate it was 64.2%. Moreover, the growth in the assay with SK-MEL-5 melanoma was 47.3%; with UACC-62 melanoma, 73.2%; with LOX IMVI melanoma, 76.5%; in the assay with SK-MEL-28 melanoma it was 112%; in the assay with SK-MEL-2 melanoma, 80.7%; in the assay with EKVX NSCLC it was 60%. In addition, the growth in the assay on SN12C renal was 85.4%; in the assay with UO-31 renal, 80.1%; with TK-10 renal, 81.3%; with ACHN renal, 89.7%; in the assay on CAKI-1 renal, -12% (active); in the assay on MOLT-4 leukemia it was 65.6%.

Regarding `NS(=O)(=O)c1ccc(-n2ncc3c(NC4CCCCC4)ncnc32)cc1`, the growth is 86.4% in the assay on HCT-15 colon; 81.9% with HT29 colon; 113% in the assay with SNB-75 CNS; 94.1% in the assay with SNB-19 CNS; 96.3% in the assay with U251 CNS; 92.9% in the assay on PC-3 prostate. The growth in the assay on SK-MEL-5 melanoma was 88.1%; in the assay with UACC-62 melanoma it was 97.2%; in the assay on LOX IMVI melanoma, 80.8%; with SK-MEL-28 melanoma, 98%; in the assay with SK-MEL-2 melanoma, 103%; in the assay with EKVX NSCLC it was 102%. Moreover, the growth in the assay with SN12C renal was 97.5%; in the assay on UO-31 renal, 0.88% (active); in the assay with ACHN renal it was 92.3%; in the assay with CAKI-1 renal, 39.6%; with A498 renal, 106%; in the assay with CCRF-CEM leukemia it was 82.3%. Moreover, the growth with MOLT-4 leukemia was 72.6%.

With `COc1ccc(C2CC(c3ccc4c(c3)OCO4)=NN2C=O)cc1` (stereo unspecified), the growth was 102% in the assay with HCT-15 colon; 98% with HT29 colon; 76.4% in the assay with SNB-75 CNS; 93.9% with SNB-19 CNS; 102% with U251 CNS; 93.4% with PC-3 prostate. Moreover, the growth was 95.9% in the assay with SK-MEL-5 melanoma; 82.1% in the assay on UACC-62 melanoma; 95.4% in the assay with LOX IMVI melanoma; 107% in the assay on SK-MEL-28 melanoma; 100% in the assay on SK-MEL-2 melanoma; 91.7% with EKVX NSCLC. Further, the growth in the assay with SN12C renal was 106%; with UO-31 renal it was 87.4%; in the assay with ACHN renal, 103%; in the assay on CAKI-1 renal it was 102%; in the assay with A498 renal, 91.2%; in the assay on CCRF-CEM leukemia, 93.9%. The growth in the assay with MOLT-4 leukemia is 101%.

These data come from PubChem BioAssay (NCI).
